PubChem BioAssay AID1476 (National Center for Advancing Translational Sciences (NCATS), 2009)
Hit rate of the full screen: of about 200,000 compounds, about 4,500 (2.2%) were called active. Inconclusive results (about 12%) are left out. Calls follow the shape of the dose curve; as a rule, active = well fitted inhibition curve with a large enough effect; inconclusive = small, poorly fitted or top-dose-only effect, or effect the other way; inactive = flat fitted curve, though single readings scatter. For the sample, actives were picked, then their nearest neighbours and some compounds at random.
Also: nearly all actives have a fitted effect of over 40% in size.
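For max response, negative = inhibition in this document: plate controls were enzyme without inhibitor for no effect and buffer without enzyme for full effect.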
Potency is read from the fitted curve at half-maximal effect.

These molecules were tested against Cruzipain (Trypanosoma cruzi) (UniProt P25779) (assay: qHTS Assay for Promiscuous and Specific Inhibitors of Cruzain (without detergent)). Settings: purified cruzain, Z-FR-AMC fluorescence, no detergent.
Chain of Cruzipain (Trypanosoma cruzi) (P25779 123-467 limits assumed): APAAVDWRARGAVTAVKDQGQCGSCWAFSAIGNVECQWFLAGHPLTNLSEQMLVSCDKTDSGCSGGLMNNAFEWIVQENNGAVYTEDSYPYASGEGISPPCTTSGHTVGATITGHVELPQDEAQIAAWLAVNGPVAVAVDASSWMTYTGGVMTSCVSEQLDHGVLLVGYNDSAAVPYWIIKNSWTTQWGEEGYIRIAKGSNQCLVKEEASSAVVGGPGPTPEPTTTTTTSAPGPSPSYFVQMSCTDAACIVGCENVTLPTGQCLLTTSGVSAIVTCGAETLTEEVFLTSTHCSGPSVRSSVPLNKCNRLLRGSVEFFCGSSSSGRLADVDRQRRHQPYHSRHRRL
Outline: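 Detergent-free condition (0.00005% Triton X-100) in acetate buffer pH 5.5 with DTT. 1.5 nM enzyme and compound were pre-mixed 15 min, then 2 uM Z-FR-AMC substrate added; reaction progress from fluorescence change between first and third reads (60 s).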
For O=c1cc2nc(-c3ccccc3)nc(SCCOc3ccc(Cl)cc3)n2[nH]1, the max response, negative = inhibition was 8.61% (inactive).
For O=C(Nc1ccc2c(c1)CCC2)c1cccc(S(=O)(=O)Nc2ccccc2Cl)c1, the max response, negative = inhibition was -19.6% (inactive).
CCC(=O)N1CCc2cc(S(=O)(=O)NCCC(=O)Nc3cccc(C)c3C)ccc21 was tested, and the max response, negative = inhibition was -1.54% (inactive).
In the case of O=C(COc1ccccc1F)NNC(=O)c1ccc(N2CCCCC2)c([N+](=O)[O-])c1, the max response, negative = inhibition is reported as -11.1% (inactive).
Cc1ccc2onc(CC(=O)N3CCN(c4ccc(Cl)cc4)CC3)c2c1 was tested, and the max response, negative = inhibition was 7.92% (inactive).
With Cc1nnc(NC(=O)/C=C/c2ccco2)s1 the max response, negative = inhibition was -4.39% (inactive).
In the case of CCOC(=O)c1c(NC(=O)C2CCN(S(=O)(=O)c3ccc(Cl)cc3)CC2)sc2c1CCCC2, the Potency is reported as 15.8 µM (active).
COc1ccc2[nH]c(C)c(CCN(Cc3cccs3)C(=S)Nc3ccccc3OC)c2c1 was tested, and the Potency was 15.8 µM (active).
For COc1ccc(-c2nc3c4ccccc4n(CC(=O)Nc4ccc(C(C)=O)cc4)c(=O)n3n2)cc1, the max response, negative = inhibition was 12.6% (inactive).
In the case of CC(C)CC(=O)Nc1cc(C(F)(F)F)ccc1N1CCOCC1, the max response, negative = inhibition is reported as -0.397% (inactive).
For O=C1OCCN1C(=O)[C@H]1[C@H](c2ccc(Cl)cc2)C(c2cccc(Cl)c2)=NN1c1ccc(Br)cc1, the Potency was 8.91 µM (active).
With Clc1ccccc1SCc1nc2ccccc2[nH]1 the max response, negative = inhibition was -0.47% (inactive).
COc1ccc(CNC(=O)c2cc3c(s2)-c2ccccc2OC3)cc1 was tested, and the max response, negative = inhibition was 16.2% (inactive).
CCC(=O)N1CCc2cc(Br)cc(S(=O)(=O)NCc3ccc(Cl)cc3)c21 was tested, and the max response, negative = inhibition was 5.32% (inactive).
With CC(=O)N1CCCc2ccc(NS(=O)(=O)c3ccc(F)cc3F)cc21 the max response, negative = inhibition was 8.5% (inactive).
With O=C(c1ccc2c(c1)N(Cc1ccccc1)C(=O)c1ccccc1S2(=O)=O)N1CCC(Cc2ccccc2)CC1 the max response, negative = inhibition was 1.2% (inactive).
In the case of Cc1ccc(NC(=O)CSc2nc3ccccc3c3nc(CCn4cncc4C)nn23)cc1F, the max response, negative = inhibition is reported as 6.2% (inactive).
With COc1cc(OC)c2c(-c3cccc(-c4cccc(N)c4)c3)cc(=O)oc2c1 the Potency was 11.2 µM (active).
In the case of CC(=O)c1c(O)c(C)c(O)c(Cc2c(O)c3c(c(C(=O)/C=C\c4ccccc4)c2O)OC(C)(C)C=C3)c1O, the max response, negative = inhibition is reported as 23.6% (inactive).
With COc1ccc(NC(=O)c2ccc(OC)cc2)cc1 the max response, negative = inhibition was -1.58% (inactive).
With Cc1nnc(NC(=O)CSc2nc3c([nH]c4ccccc43)c(=O)n2-c2cccc(Cl)c2)s1 the max response, negative = inhibition was 2.35% (inactive).
For O=C1OCCN1C(=O)[C@H]1[C@H](c2ccc(F)cc2)C(c2ccccc2)=NN1c1ccc(Br)cc1, the Potency was 22.4 µM (active).
With Cc1ccc(OCC(=O)Nc2ccc(OCc3cc(=O)n4c(C)csc4n3)cc2)cc1C the max response, negative = inhibition was -9.52% (inactive).
With Cc1ccc(Cn2cc(CCC(=O)NCc3ccc(OC(C)C)cc3)c3ccccc32)cc1 the max response, negative = inhibition was 6.72% (inactive).
